Records with an inconclusive call do not appear. Calls of active or inactive are those of the source. Unless noted, calls come from the whole dose curve; as a rule, active = well fitted curve in the direction sought with a large enough effect; inconclusive = small, poorly fitted or top-dose-only effect, or another doubt; inactive = no such curve, though single readings can be large; an effect the other way counts as inactive or inconclusive.
Legend:
[1] = molecular target: Protein phosphatase 1D (Homo sapiens) (UniProt O15297); assay: RapidFire Mass Spectrometry qHTS Assay for Modulators of WT P53-Induced Phosphatase 1 (WIP1) (AID 1347424);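 note: series mostly up to about 63 µM; plate controls were DMSO wells for no effect and GSK830371 inhibitor control at 10 µM for full effect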
Procedure, shortened: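 RapidFire MS readout of dephosphorylated VEPPL-S-QETFS product, with 1 uM isotope-labelled peptide standard. Reaction: 10 nM WIP1, 2 uM phosphopeptide substrate, 5 min, room temperature, after 1 h compound preincubation; stopped with 0.5% formic acid.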

[2] = molecular target: Protein phosphatase 1D (Homo sapiens) (UniProt O15297); assay: Rhodamine-PBP qHTS Assay for Modulators of WT P53-Induced Phosphatase 1 (WIP1) (AID 1347425); note: % of control where 0% means no effect
Procedure, shortened: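 Read-out: Rhodamine-PBP fluorescence (ex 525/em 598 nm) for released Pi, read each minute for 11 min after adding 10 uM VEPPL-pS-QETFS; signal taken as f1 minus pre-substrate f0. Enzyme 5 nM WIP1 with 1 hr room-temperature compound preincubation.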

[3] = Primary qHTS for inhibitors of La Crosse Virus (LACV) - induced cell death in SH-SY5Y cells (AID 1508616);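 note: top concentration of the series differs between compounds; 0% = infected DMSO wells and 100% = uninfected DMSO wells; higher means more rescue of cells from virus-induced death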
Procedure, shortened: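 Rescue of virus-induced death was read as ATPLite luminescence after 6 days at 37C, scaled between DMSO wells with LACV and without virus. Cells were SH-SY5Y, 6000/well, infected at 0.01 MOI after compound addition.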

[4] = molecular target: Calcium and integrin-binding protein 1 (Homo sapiens) (UniProt Q99828); assay: Validation qHTS for Identification of Calcium Integrin Binding protein 1 (CIB1) Competitor (AID 1508618); note: % is set by controls: 0 for no effect and ±100 for the full control effect
Procedure, shortened: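 CIB1-GST (1 uM final) in 5 mM HEPES pH 7.4, 125 mM NaCl, 5 mM CaCl2, 0.01% Tween20 was preincubated 15 min at room temperature with compound (up to 114 uM), then FITC-alphaIIb peptide (100 nM) added for 15 min; fluorescence polarization read.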

[5] = molecular target: Calcium and integrin-binding protein 1 (Homo sapiens) (UniProt Q99828); assay: Primary qHTS for Identification of Calcium Integrin Binding Protein 1 (CIB1) Competitor (AID 1508620);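 note: GST tagged CIB1 binding a fluorescein labelled alphaIIb integrin peptide tracer; top concentration of the series differs between compounds; % is set by controls: 0 for no effect and ±100 for the full control effect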
Procedure, shortened: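 Fluorescence polarization competition: GST-tagged CIB1 (1 uM final) preincubated with compound 15 min at room temperature, then FITC-labelled alphaIIb peptide (100 nM final) added. After 15 min at room temperature, polarization read at Ex 480/Em 540.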

[6] = Confirmatory qHTS for small molecule stabilizers of the endoplasmic reticulum resident proteome: Secreted ER Calcium Modulated Protein (SERCaMP) assay (AID 1508628); note: potency is the fitted concentration of half-maximal effect; nearly all actives have a fitted effect of over 40% in size
Procedure, shortened: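 Reporter secretion upon ER calcium depletion (100 nM thapsigargin, 4 h, 37C) is measured as medium luminescence with coelenterazine, after 16 h compound pretreatment of SH-SY5Y-GLuc-SERCaMP cells; primary at three concentrations up to 38.3 uM, follow-up at 11 (up to 76.6 uM).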

[7] = molecular target: Cytochrome P450 2D6 (Homo sapiens) (UniProt P10635); assay: Cytochrome P450 family 2 subfamily D member 6 (CYP2D6) small molecule antagonists: luciferase biochemical (cell-free) qHTS assay (AID 1645840; active = well fitted curve in the direction sought with a large enough effect in the repeat runs; an effect the other way counts as inactive or inconclusive; note: nearly all actives have a fitted effect of over 55% in size; note: potency is the fitted concentration of half-maximal effect)
Procedure, shortened: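 P450-Glo CYP2D6 system: proluciferin substrate converted by enzyme to luciferin, read by luminescence proportional to activity. Enzyme-substrate mix with compound 10 min at room temperature, then NADPH regeneration 1 h before detection reagent.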

[8] = molecular target: Cytochrome P450 2C9 (Homo sapiens) (UniProt P11712); assay: Cytochrome P450 family 2 subfamily C member 9 (CYP2C9) small molecule antagonists: luciferase biochemical (cell-free) qHTS assay (AID 1645842; active = well fitted curve in the direction sought with a large enough effect in the repeat runs; an effect the other way counts as inactive or inconclusive; note: nearly all actives have a fitted effect of over 55% in size; note: potency is the fitted concentration of half-maximal effect)
Procedure, shortened: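 P450-Glo CYP2C9 system: proluciferin substrate with enzyme in mix containing 0.4% BSA, 10 min at room temperature, then NADPH regeneration solution added and incubated 1 h at 37C. Detection reagent stopped reaction; luminescence read after 20 min as RLU.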

Papain (Carica papaya) = Papain (Carica papaya) (UniProt P00784); assay: Primary qHTS assay for inhibitors of the protease papain (AID 1645873);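 note: papain turnover of Z-FR-AMC read as the AMC fluorescence gain over 10 min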; note: potency is the fitted concentration of half-maximal effect
[9] = Primary qHTS for inhibitors of nuclear receptor binding SET domain protein 2 (NSD2) in an isogenic RCH-ACV NSD2 p.E1099K mutant (9B) (AID 1645876); note: nearly all actives have a fitted effect of over 70% in size; note: potency is the fitted concentration of half-maximal effect
[10] = Primary qHTS for inhibitors of nuclear receptor binding SET domain protein 2 (NSD2) in an RCH-ACV wild type WT cells (2C) (AID 1645877); note: nearly all actives have a fitted effect of over 70% in size; note: potency is the fitted concentration of half-maximal effect
[11] = Validation qHTS assay for inhibitors of Activation Induced Cytidine Deaminase (AID): UDG Counterscreen signal (AID 1347427); note: 0% is about no effect
Procedure, shortened: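 Fluorescence at 560 nm excitation, 665 nm emission reports UDG signal after 250 mM NaOH (2x) addition and 30 min. Enzymes (AID 1 uM, UDG 2 U/mL, at 4/3x) preincubated 10 min with compound, then 4 h with 4x 250 nM DJC20/DJC23 substrate at room temperature.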

[12] = molecular target: Single-stranded DNA cytosine deaminase (Homo sapiens) (UniProt Q9GZX7); assay: Validation qHTS assay for inhibitors of Activation Induced Cytidine Deaminase (AID): AID signal (AID 1347429); note: % is set by controls: 0 for no effect and ±100 for the full control effect
Procedure, shortened: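 Compounds (final up to 114 uM) preincubated with AID plus UDG; 250 nM DJC20/DJC23 substrate mix (4x stock) added, 4 hr at room temperature, then NaOH, 30 min. Read 1 fluorescence at 540 nm excitation, 590 nm emission.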

[13] = Primary qHTS for small molecule stabilizers of the endoplasmic reticulum resident proteome: Secreted ER Calcium Modulated Protein (SERCaMP) assay (AID 1508630); note: % is set by controls: 0 for no effect and ±100 for the full control effect
Procedure, shortened: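 The SH-SY5Y reporter protocol was run at 3 concentrations up to 38.3 uM (primary) or 11 concentrations (follow-up): 16 h compound, 100 nM thapsigargin for 4 h, then extracellular luciferase luminescence.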

[14] = A High-Content qHTS Against Drug Library for the Identification of Small Molecules that Inhibit DYT1 Early Onset Primary Dystonia-Associated Cell Pathology (AID 1645839; calls by dose curve; note: series mostly up to about 46 µM)
Procedure, shortened: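 Cells were seeded and left for 24 h, then dosed with compound alongside tetracycline induction of mutant EGFP-TorsinA. They were incubated for 48 h, fixed in 4% paraformaldehyde, permeabilized and imaged for mislocalization (%pathology) and cell count.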

[15] = molecular target: Cytochrome P450 3A4 (Homo sapiens) (UniProt P08684); assay: Cytochrome P450 family 3 subfamily A member 4 (CYP3A4) small molecule antagonists: luciferase qHTS assay (AID 1645841; active = well fitted curve in the direction sought with a large enough effect in the repeat runs; an effect the other way counts as inactive or inconclusive; note: nearly all actives have a fitted effect of over 45% in size)
Procedure, shortened: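 P450-Glo CYP3A4 enzyme with proluciferin substrate preincubated 10 min with compound at room temperature, then NADPH regeneration 1 h. Luciferin detection reagent added for 20 min; luminescence recorded. Ketoconazole positive control.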

[16] = Counterscreen qHTS for small molecule stabilizers of the endoplasmic reticulum resident proteome: GLuc-NoTag assay (AID 1508627);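 note: series mostly up to about 76 µM; 0% = thapsigargin alone and -100% = DMSO vehicle control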
Procedure, shortened: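 Counterscreen line: SH-SY5Y-GLuc-NoTag. Seed, 5 h; compound, 19 h; thapsigargin 100 nM, 4 h; 37C/5% CO2. Readout: secreted GLuc luminescence, coelenterazine 0.07x final, no lysis.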

Protein phosphatase 1D (Homo sapiens), sequence (O15297 whole entry, looked up): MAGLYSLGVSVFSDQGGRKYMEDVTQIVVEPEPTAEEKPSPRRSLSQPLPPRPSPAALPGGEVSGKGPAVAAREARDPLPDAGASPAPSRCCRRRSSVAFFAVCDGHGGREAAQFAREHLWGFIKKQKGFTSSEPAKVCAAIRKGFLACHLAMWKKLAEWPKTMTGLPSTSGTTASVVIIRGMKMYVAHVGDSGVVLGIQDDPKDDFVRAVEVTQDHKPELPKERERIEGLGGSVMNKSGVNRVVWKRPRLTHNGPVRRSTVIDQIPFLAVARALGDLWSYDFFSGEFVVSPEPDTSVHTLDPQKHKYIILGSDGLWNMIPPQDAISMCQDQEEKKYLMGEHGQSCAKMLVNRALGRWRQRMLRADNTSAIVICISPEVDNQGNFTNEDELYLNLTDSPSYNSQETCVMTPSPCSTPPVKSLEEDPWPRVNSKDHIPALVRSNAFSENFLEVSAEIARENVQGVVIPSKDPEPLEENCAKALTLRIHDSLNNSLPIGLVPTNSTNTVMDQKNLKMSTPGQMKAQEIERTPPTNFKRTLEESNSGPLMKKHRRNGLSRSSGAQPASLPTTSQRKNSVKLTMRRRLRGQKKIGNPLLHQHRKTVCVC
Cytochrome P450 2D6 (Homo sapiens), sequence (P10635 whole entry, looked up): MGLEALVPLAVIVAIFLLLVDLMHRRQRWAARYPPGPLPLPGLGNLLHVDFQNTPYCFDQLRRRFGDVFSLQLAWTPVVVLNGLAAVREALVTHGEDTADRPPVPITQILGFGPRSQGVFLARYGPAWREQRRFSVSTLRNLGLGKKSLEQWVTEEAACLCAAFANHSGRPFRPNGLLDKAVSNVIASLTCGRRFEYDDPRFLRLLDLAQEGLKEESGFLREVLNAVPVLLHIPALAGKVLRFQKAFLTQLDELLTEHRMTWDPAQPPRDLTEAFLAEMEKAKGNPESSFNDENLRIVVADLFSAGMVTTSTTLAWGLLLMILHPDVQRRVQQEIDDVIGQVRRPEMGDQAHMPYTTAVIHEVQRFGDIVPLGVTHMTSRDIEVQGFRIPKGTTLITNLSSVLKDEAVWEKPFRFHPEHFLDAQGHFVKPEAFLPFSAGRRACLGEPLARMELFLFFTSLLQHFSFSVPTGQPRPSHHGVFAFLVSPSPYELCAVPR
Calcium and integrin-binding protein 1 (Homo sapiens), sequence (Q99828 whole entry, looked up): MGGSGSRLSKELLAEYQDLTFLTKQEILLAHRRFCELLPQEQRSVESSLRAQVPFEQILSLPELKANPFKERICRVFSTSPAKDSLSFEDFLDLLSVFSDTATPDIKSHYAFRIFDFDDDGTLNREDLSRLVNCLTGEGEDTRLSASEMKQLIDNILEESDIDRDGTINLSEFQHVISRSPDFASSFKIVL
Papain (Carica papaya), sequence (P00784 whole entry, looked up, the tested form may be a part): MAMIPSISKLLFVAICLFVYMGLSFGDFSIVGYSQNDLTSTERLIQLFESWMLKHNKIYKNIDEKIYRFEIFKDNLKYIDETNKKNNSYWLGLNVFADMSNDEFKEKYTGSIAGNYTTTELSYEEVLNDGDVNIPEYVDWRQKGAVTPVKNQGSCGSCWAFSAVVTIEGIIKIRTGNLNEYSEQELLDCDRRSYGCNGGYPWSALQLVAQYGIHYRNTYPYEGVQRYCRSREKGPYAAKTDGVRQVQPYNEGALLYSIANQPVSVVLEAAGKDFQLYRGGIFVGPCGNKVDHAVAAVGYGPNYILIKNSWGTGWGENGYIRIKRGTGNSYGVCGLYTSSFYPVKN
Cytochrome P450 2C9 (Homo sapiens), sequence (P11712 whole entry, looked up): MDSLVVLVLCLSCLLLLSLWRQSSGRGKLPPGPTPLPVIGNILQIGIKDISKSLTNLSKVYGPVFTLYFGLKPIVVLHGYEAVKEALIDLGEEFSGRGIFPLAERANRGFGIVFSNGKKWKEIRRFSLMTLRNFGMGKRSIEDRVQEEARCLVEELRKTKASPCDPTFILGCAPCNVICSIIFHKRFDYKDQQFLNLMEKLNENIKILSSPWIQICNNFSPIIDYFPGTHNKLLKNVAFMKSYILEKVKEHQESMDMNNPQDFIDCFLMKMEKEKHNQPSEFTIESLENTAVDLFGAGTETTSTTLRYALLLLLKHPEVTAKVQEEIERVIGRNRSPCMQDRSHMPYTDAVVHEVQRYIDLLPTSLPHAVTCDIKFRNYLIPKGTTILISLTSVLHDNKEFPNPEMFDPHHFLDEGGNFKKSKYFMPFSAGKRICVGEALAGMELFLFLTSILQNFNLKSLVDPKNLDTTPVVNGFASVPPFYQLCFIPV
Single-stranded DNA cytosine deaminase (Homo sapiens), sequence (Q9GZX7 whole entry, looked up): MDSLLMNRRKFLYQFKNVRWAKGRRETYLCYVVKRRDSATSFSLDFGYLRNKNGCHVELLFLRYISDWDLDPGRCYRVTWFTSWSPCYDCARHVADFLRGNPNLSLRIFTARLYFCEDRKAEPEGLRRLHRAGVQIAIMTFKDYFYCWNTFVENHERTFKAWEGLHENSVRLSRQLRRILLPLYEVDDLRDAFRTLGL
Cytochrome P450 3A4 (Homo sapiens), sequence (P08684 whole entry, looked up): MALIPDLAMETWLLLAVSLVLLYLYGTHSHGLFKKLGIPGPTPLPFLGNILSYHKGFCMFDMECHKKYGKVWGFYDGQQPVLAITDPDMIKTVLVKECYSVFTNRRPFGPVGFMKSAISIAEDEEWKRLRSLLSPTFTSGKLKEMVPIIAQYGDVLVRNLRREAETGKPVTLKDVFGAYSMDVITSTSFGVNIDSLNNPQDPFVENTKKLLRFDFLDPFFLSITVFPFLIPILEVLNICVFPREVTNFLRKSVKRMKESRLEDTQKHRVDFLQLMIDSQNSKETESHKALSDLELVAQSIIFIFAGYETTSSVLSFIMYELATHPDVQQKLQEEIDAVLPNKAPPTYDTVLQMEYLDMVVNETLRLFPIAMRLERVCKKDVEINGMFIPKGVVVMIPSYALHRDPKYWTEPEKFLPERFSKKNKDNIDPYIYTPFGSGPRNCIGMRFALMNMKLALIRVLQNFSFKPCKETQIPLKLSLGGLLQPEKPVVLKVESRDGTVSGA

Cc1c(O)cccc1C(=O)N[C@@H](CSc1ccccc1)[C@H](O)CN1C[C@H]2CCCC[C@H]2C[C@H]1C(=O)NC(C)(C)C
active: Potency [6] 11.2 µM | Potency [7] 3.47 µM | Potency [8] 15.5 µM | Potency [9] 15 µM | Potency [10] 16.8 µM
inactive: outcome [1] | outcome [2] | outcome [3] | outcome [4] | outcome [5] | Potency (Papain (Carica papaya))

CC(CN(C)C)CN1c2ccccc2CCc2ccccc21 (stereo not given)
active: Potency [7] 2.88 µM
inactive: outcome [1] | outcome [2] | Potency [11] | Potency [12] | outcome [3] | outcome [4] | outcome [5] | Potency [8] | Potency (Papain (Carica papaya))

OCC(O)CN1CCN(c2ccccc2)CC1 (stereo not given)
inactive: outcome [1] | outcome [2] | outcome [3] | outcome [5] | Potency [13] | Potency [14] | Potency [7] | outcome [15] | Potency [8] | Potency [9] | Potency [10]

COC(=O)C1=C(C)NC(C)=C(C(=O)OC)C1c1ccccc1[N+](=O)[O-]
inactive: outcome [1] | outcome [2] | Potency [11] | Potency [12] | outcome [3] | outcome [5] | Potency [14] | Potency (Papain (Carica papaya))

CCCCCCCCCCCCCCCC(=O)NCCO
inactive: outcome [1] | outcome [2] | Potency [11] | Potency [12] | outcome [3] | outcome [5] | Potency [16] | Potency [13] | Potency [14] | Potency [9] | Potency [10]

CC1=C(CC(=O)O)c2cc(F)ccc2/C1=C\c1ccc(S(C)=O)cc1 (stereo not given)
inactive: outcome [1] | outcome [2] | Potency [11] | Potency [12] | outcome [3] | Potency [13] | Potency [14] | Potency [7] | Potency (Papain (Carica papaya))

O=c1[nH]c(=O)c2[nH]c(=O)[nH]c2[nH]1
inactive: activity change, negative = inhibition [1] -6.34% [at 12.6 µM] | activity change, negative = inhibition [2] 10.4% [at 11.5 µM] | activity change [3] 1.46% [at 0.858 µM] | outcome [5] | activity change, negative = inhibition [13] -1.24% [at 7.35 µM] | % pathology change, negative = correction [14] 7.44% [at 9.22 µM] | activity change, negative = inhibition [7] 4.14% [at 11.5 µM] | activity change, negative = inhibition [8] 8.18% [at 11.5 µM]

CCN(CC)CCCC(C)Nc1c2ccc(Cl)cc2nc2ccc(OC)cc12 (stereo not given)
inactive: outcome [1] | outcome [2] | Potency [11] | Potency [12] | outcome [3] | Potency [13] | Potency [8]
active: Potency [7] 0.0776 µM | Potency (Papain (Carica papaya)) 17.8 µM | Potency [9] 7.42 µM | Potency [10] 5.25 µM

CSc1ccc2c(c1)C(N1CCN(C)CC1)Cc1ccccc1S2 (stereo not given)
active: Potency [7] 0.55 µM | Potency [9] 23.7 µM | Potency [10] 15 µM
inactive: outcome [1] | outcome [2] | Potency [11] | Potency [12] | outcome [3] | outcome [5] | Potency (Papain (Carica papaya))

C[C@H](N)[C@H](O)c1cccc(O)c1
inactive: outcome [1] | outcome [2] | outcome [3] | outcome [5] | Potency [13] | Potency [14] | Potency [7] | outcome [15] | Potency [9] | Potency [10]

CN1CCC[C@@H]1Cc1c[nH]c2ccc(CCS(=O)(=O)c3ccccc3)cc12
active: Potency [7] 13.8 µM | Potency [8] 13.8 µM
inactive: outcome [1] | outcome [2] | outcome [3] | outcome [4] | outcome [5] | Potency [14] | Potency (Papain (Carica papaya)) | Potency [9] | Potency [10]

Reference: PubChem BioAssay (NCATS)
